Measurements taken from PubChem BioAssay AID651650 (Sanford-Burnham Center for Chemical Genomics, 2012).

What follows are compounds tested against Neuropilin-1 (Homo sapiens) (UniProt O14786) (assay: blockers of CendR peptide binding to NRP-1 – biochemical, FP and AlphaScreen panel, dose response (AID 651650)). Conditions: NRP-1 b1b2 / RPARPAR peptide binding, FP or AlphaScreen; run 1, at 100 µM (top of the series).
Chain of Neuropilin-1 (Homo sapiens) (O14786 whole entry, looked up): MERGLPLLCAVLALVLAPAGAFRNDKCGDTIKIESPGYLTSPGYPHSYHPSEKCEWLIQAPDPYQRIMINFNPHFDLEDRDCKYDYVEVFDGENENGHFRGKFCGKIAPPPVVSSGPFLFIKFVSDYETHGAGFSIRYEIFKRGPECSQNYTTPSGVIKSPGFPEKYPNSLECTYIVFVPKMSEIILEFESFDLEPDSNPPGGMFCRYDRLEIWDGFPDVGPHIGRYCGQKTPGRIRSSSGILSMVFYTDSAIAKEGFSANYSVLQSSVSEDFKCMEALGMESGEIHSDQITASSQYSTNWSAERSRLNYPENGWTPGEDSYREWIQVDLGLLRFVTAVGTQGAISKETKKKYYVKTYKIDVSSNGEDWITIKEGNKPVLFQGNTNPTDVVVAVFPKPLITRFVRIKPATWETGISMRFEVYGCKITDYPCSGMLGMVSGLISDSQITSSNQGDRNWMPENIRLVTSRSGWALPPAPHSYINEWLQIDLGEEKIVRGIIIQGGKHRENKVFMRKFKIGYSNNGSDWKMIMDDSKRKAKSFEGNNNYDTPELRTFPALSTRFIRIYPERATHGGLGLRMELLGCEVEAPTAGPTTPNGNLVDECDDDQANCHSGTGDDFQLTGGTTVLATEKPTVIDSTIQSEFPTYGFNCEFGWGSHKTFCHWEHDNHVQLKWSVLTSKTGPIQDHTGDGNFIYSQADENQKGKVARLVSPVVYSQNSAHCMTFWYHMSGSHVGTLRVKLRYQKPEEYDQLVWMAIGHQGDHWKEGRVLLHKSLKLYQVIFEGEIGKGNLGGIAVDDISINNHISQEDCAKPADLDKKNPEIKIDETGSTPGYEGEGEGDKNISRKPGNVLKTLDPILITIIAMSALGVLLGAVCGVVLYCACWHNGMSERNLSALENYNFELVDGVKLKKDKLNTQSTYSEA

First: O=C(COC(=O)C1CC(=O)N(Cc2ccccc2)C1)Nc1ccccc1F (stereo not drawn)
Second: C=C1CCN([C@@H](CC(C)C)C(=O)NCc2ccccc2)S(=O)(=O)c2ccccc21
The inhibition of the first is higher: 56.9% for the first, 12.9% for the second.

Compared with CC(=NN(Cc1ccccc1)c1ccccc1)c1ccccc1, COC(=O)C1N[C@@H]([C@@H](NC(=O)COc2ccccc2)C(=O)NCc2ccccc2)SC1(C)C (stereo partly drawn) is lower in inhibition: 87.9% for the first, 18.2% for the second.

Compared with CC(C)Cc1ccc(C(C)C(=O)Nc2ccc(O)cc2)cc1 (stereo not drawn), NC(=O)C1=C[C@H](c2ccc(Br)cc2)C[C@H](OCc2ccc(CO)cc2)O1 is higher in inhibition: 34.6% for the first, 36.9% for the second.

First: OCC1OC(n2cnc3c(/C=C(\O)c4ccccc4)ncnc32)C(O)C1O (stereo not drawn)
Second: CCOC(=O)Cc1csc(NC(=O)CSc2ncnc3c2cnn3-c2ccccc2Cl)n1
The inhibition of the first is lower: 3.57% for the first, 11.5% for the second.

Going from CCN1C(=O)C(=O)c2cc(C)ccc21 to Cc1ccc(C(=O)NCCCc2ccccc2)c(C)c1, the inhibition rises from 13.5% to 37.1%.

Going from O=C1CCCN1CCCNc1nc(NCc2cccs2)nc2ccsc12 to O=C1CSC(c2cn(-c3ccccc3)nc2-c2cccs2)N1CC1CCCO1 (stereo not drawn), the inhibition falls from 81.3% to 73.3%.

Compared with CCn1c(=O)c(C(=O)NCCNCCO)c(O)c2ccccc21, CCn1c(N)c(C(=O)NCc2cccnc2)sc1=S is higher in inhibition: 26.5% for the first, 100% for the second.

First: NC(=O)C(c1ccc(Cl)cc1Cl)c1ncc(C(F)(F)F)cc1Cl (stereo not drawn)
Second: COc1cccc(OCCNC(=O)Nc2cc(F)c(F)cc2Cl)c1
The inhibition of the first is higher: 88.6% for the first, 54.1% for the second.

Going from Cn1c(=O)c2[nH]c(NCCCN3CCOCC3)nc2n(C)c1=O to O=C(Nc1ccc(N2CCOCC2)cc1)c1cc(-n2cnnc2)ccc1Cl, the inhibition rises from 44.2% to 55%.

Going from CC(C)C1=C2CCCCC2NC(=O)N1 (stereo not drawn) to O=C(CCC(=O)Nc1ccccc1Cl)NN=C1CCCC1, the inhibition rises from 32.2% to 67.6%.

Going from CCCN=C1N/C(=C\c2ccco2)C(=O)N1c1ccccc1 to O=Cc1ccc(-c2ccccc2C(=O)O)o1, the inhibition rises from 3.93% to 51.8%.

First: COc1ccc(Cl)cc1NC(=O)C(C)N1CCc2ccccc21 (stereo not drawn)
Second: COc1ccc(S(=O)(=O)N2CCCCC2)cc1NC(=O)c1c(F)cccc1Cl
The inhibition of the first is higher: 82.6% for the first, 37.3% for the second.

Going from COC(=O)CCCC1=CC2=CC(=O)C(C)(OC(=O)c3cccs3)C(=O)C2=CN1CCCCO (stereo not drawn) to Cc1cn([C@H]2C[C@H](O)[C@@H](CCC(=O)NCCc3ccc4ccccc4c3)O2)c(=O)[nH]c1=O, the inhibition falls from 38.6% to 22.6%.

Compared with CCOc1ccccc1C1CC(=O)NC2=C1C(=O)CC(C)(C)C2 (stereo not drawn), CC(=O)Oc1cc2c(c3ccccc13)CCC2=O is lower in inhibition: 32% for the first, 23.4% for the second.

Compared with c1ccc2c(CNc3ccc(CNc4ncn[nH]4)cc3)cccc2c1, CC(C)(C)C(=O)COC(=O)c1cc(-c2ccncc2)nc2ccccc12 is lower in inhibition: 25.6% for the first, 19.4% for the second.

First: Nc1ccc(C(=O)Nc2ccc(Nc3ccncc3)cc2)c([N+](=O)[O-])c1
Second: C[C@@H](C(=O)Nc1cccnc1)n1c(=O)[nH]c2ccccc2c1=O
The inhibition of the first is higher: 102% for the first, 44.7% for the second.

First: Cc1onc(-c2ccccc2)c1C(=O)N1CCCC1
Second: CCOC(=O)/C=C/COc1ccccc1[N+](=O)[O-]
The inhibition of the first is higher: 31.9% for the first, 29.2% for the second.

Going from CC1CCC(NC(=O)C2CCC(CNS(=O)(=O)c3cccc4cccnc34)CC2)CC1 (stereo not drawn) to NC(=O)CC[C@H](NC(=O)c1ccc(F)cc1)C(=O)N1CCN(Cc2ccc3c(c2)OCO3)CC1, the inhibition rises from 19% to 28.6%.

Compared with Nc1ccc(C#Cc2c(-c3ccsc3)oc3ccc(N4CCOCC4)cc23)cc1, Cc1cc(C)n(-c2nnc3n2N=C(c2c[nH]c4ccccc24)CS3)n1 is lower in inhibition: 28.3% for the first, 2.19% for the second.
